From the supplement of paper PMC6522484
± gives the standard deviation of the averaged measurements.

How the values were obtained:
DLD1 [1] = test: cell viability (CellTiter-Glo) relative to plate median (fraction of plate median); higher = more viable cells; settings: 5 µM; treatment time 24 h; reporter: 7TFP
In short: (§1)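 Stable lentiviral TCF/Wnt firefly luciferase reporters (7TFP or TCF4/Wnt) were present in the colorectal cancer cell lines used. These cells received library compounds at a final 5 µM for 24 h, and parallel plates were read for firefly luciferase or CellTiterGlo luminescence. Each well was normalised to the plate median, and the value reported is the mean of two independent replicates.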

HCT116 = test: as above; settings: 5 µM; treatment time 24 h; reporter: TCF4/Wnt
In short: as §1

SW480 [2] = test: as above; settings: 5 µM; treatment time 24 h; reporter: 7TFP
In short: as §1

DLD1 [3] = test: TCF/Wnt firefly luciferase reporter signal relative to plate median (fraction of plate median); higher = higher Wnt reporter signal; settings: 5 µM; treatment time 24 h; reporter: 7TFP
In short: as §1

SW480 [4] = test: as above; settings: 5 µM; treatment time 24 h; reporter: 7TFP
In short: as §1

SMILES	cell viability (DLD1 [1])	cell viability (HCT116)	cell viability (SW480 [2])	TCF/Wnt firefly luciferase reporter signal (DLD1 [3])	TCF/Wnt firefly luciferase reporter signal (SW480 [4])
CC(=O)Oc1cc(OC(C)=O)c2c(c1)O[C@H](c1ccc(OC(C)=O)c(OC(C)=O)c1)[C@H](OC(C)=O)C2	1 ± 0.055	0.972 ± 0.15	1.01 ± 0.016	0.921 ± 0.044	1 ± 0.015
COc1ccc(C[C@H](N)C(=O)N[C@H]2[C@@H](O)[C@H](n3cnc4c(N(C)C)ncnc43)O[C@@H]2CO)cc1	0.892 ± 0.1	0.908 ± 0.04	0.9485 ± 0.00071	0.999 ± 0.03	1.05 ± 0.042
CC(=O)[C@@]1(O)CC[C@H]2[C@@H]3C[C@H](C)C4=CC(=O)C=C[C@]4(C)[C@@]3(F)[C@@H](O)C[C@@]21C	1.07 ± 0.085	1.03	0.957 ± 0.044	0.985 ± 0.079	0.99 ± 0.057
CC(C)NCC(O)c1cc(O)cc(O)c1 (stereo not given)	0.999 ± 0.03	0.954 ± 0.06	0.976 ± 0.048	0.914 ± 0.11	0.987 ± 0.018
Cc1cc(O)cc(=O)o1	1.05 ± 0.064	1.07 ± 0.05	1.04 ± 0.028	0.988 ± 0.1	1.03 ± 0.21
COc1ccc2c(c1)OC/C(=C/c1ccc(OC)c(OC)c1)C2=O	0.936 ± 0.028	0.989 ± 0.086	0.966 ± 0.028	0.92 ± 0.021	0.972 ± 0.083
CCCn1c(=O)c2[nH]c(C3CCCC3)nc2n(CCC)c1=O	0.998 ± 0.059	1.03 ± 0.047	1.02 ± 0.037	1.04 ± 0.16	0.968 ± 0.073
Clc1ccccc1C(c1ccccc1)(c1ccccc1)n1ccnc1	1.05 ± 0.089	1 ± 0.11	0.956 ± 0.0042	0.938 ± 0.086	1.08 ± 0.014
NCc1ccc(S(N)(=O)=O)cc1	0.962 ± 0.023	1 ± 0.069	0.991 ± 0.042	1.03 ± 0.17	1.12 ± 0.078
C=C1C(=O)O[C@@H]2C[C@@]3(C)CCC[C@H](C)C3=C[C@H]12	1.01 ± 0.02	0.875 ± 0.027	0.96 ± 0.0057	0.985 ± 0.0057	1.03 ± 0.067
C[C@@H]1O[C@H]2O[C@@H]3[C@@H](C)OC(c4ccc5c(c4O)C(=O)c4ccc(C[C@@](C)(O)CC(=O)O)c(O)c4C5=O)C[C@H]3O[C@H]2CC1=O (stereo not given in full) [Fridamycin D]	1.14 ± 0.099	0.942 ± 0.12	1.02 ± 0.021	1.14 ± 0.057	1.08 ± 0.021
CC(=O)O[C@@H]1C[C@H]2C(C)(C)[C@H](O)C[C@H](O)[C@]2(C)[C@H]2CC[C@@]3(C)[C@H](c4ccoc4)OC(=O)[C@H]4O[C@]43[C@@]21C	0.9065 ± 0.005	0.942 ± 0.012	0.977 ± 0.0014	1 ± 0.11	0.892 ± 0.033
O=c1occ(C(O)CO)c2cccc(O)c12 (stereo not given) [Oospoglycol]	0.886 ± 0.079	0.9515 ± 0.0035	0.976 ± 0.09	1.1 ± 0.11	1.01 ± 0.15
CC[C@H]1OC(=O)[C@H](C)[C@@H](O[C@H]2C[C@@](C)(OC)[C@@H](O)[C@H](C)O2)[C@H](C)[C@@H](O[C@@H]2O[C@H](C)C[C@H](N(C)C)[C@H]2O)[C@](C)(O)C[C@@H](C)[C@@H]2N[C@@H](COCCOC)O[C@H]([C@H]2C)[C@]1(C)O	1.02 ± 0.049	0.991 ± 0.027	0.931 ± 0.0028	0.975 ± 0.05	0.998 ± 0.045
